From PubChem BioAssay AID1159580 (chemical genetic matrix, 2015)
The whole screen tested about 5,500 compounds, of which about 2,000 (36%) were called active. Another 18% or so got no clear call; they are omitted. Cut-off read from the data, not from the text of the source: active = normalized growth mostly below about 0.91 (no sharp cut-off); inconclusive = no clear call, values can overlap the other calls; inactive = mostly above about 0.92. This is one part of the list.

Assay: chemical genetic growth profiling, strain panel (AID 1159580);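 note: tested at 20 µM; growth read once vehicle control cultures reached saturation at 30 °C; 1 = growth at the plate median or of vehicle wells; lower values mean less growth of the strain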
Settings: S. cerevisiae deletion strains, growth OD

Measured: normalized growth

CCCCCCCCCCCCCCCCOP(=O)([O-])OCC[N+](C)(C)C
inactive: locus YHR030C, strain SLT2, active compounds read low 0.971 | locus YHR079C, strain IRE1, active compounds read low 0.967 | locus YJL095W, strain BCK1, active compounds read low 0.985 | locus YJR066W, strain TOR1, active compounds read low 0.915 | locus YLR113W, strain HOG1, active compounds read low 1.07 | locus YNL183C, strain NPR1, active compounds read low 0.912 | locus YOR231W, strain MKK1, active compounds read low 0.953 | locus YPL256C, strain CLN2, active compounds read low 1.01
active: locus YAL021C, strain ccr4, active compounds read low 0.0619 | locus YAL026C, strain drs2, active compounds read low 0.0625 | locus YAL030W, strain snc1, active compounds read low 0.0575 | locus YBL061C, strain skt5, active compounds read low 0.0614 | locus YBR009C, strain hhf1, active compounds read low 0.0673 | locus YBR023C, strain chs3, active compounds read low 0.0636 | locus YBR171W, strain sec66, active compounds read low 0.0767 | locus YBR231C, strain swc5, active compounds read low 0.0637 | locus YBR279W, strain paf1, active compounds read low 0.0644 | locus YCL011C, strain gbp2, active compounds read low 0.0569 | locus YCL016C, strain dcc1, active compounds read low 0.0649 | locus YCL061C, strain MRC1, active compounds read low 0.0638 | locus YCL069W, strain vba3, active compounds read low 0.0585 | locus YCR088W, strain abp1, active compounds read low 0.0589 | locus YDL005C, strain med2, active compounds read low 0.0739 | locus YDL040C, strain nat1, active compounds read low 0.062 | locus YDR001C, strain nth1, active compounds read low 0.0559 | locus YDR069C, strain doa4, active compounds read low 0.0612 | locus YDR137W, strain rgp1, active compounds read low 0.105 | locus YDR159W, strain sac3, active compounds read low 0.0874 | locus YDR195W, strain ref2 0.133 | locus YDR297W, strain sur2, active compounds read low 0.0626 | locus YDR334W, strain swr1, active compounds read low 0.0607 | locus YDR335W, strain msn5, active compounds read low 0.0579 | locus YDR392W, strain spt3, active compounds read low 0.0822 | locus YEL003W, strain gim4, active compounds read low 0.0548 | locus YEL037C, strain rad23, active compounds read low 0.0549 | locus YEL061C, strain CIN8 (second series), active compounds read low 0.0587 | locus YER015W, strain faa2, active compounds read low 0.0638 | locus YER016W, strain bim1, active compounds read low 0.0622 | locus YER111C, strain swi4, active compounds read low 0.0695 | locus YER155C, strain BEM2 (second series), active compounds read low 0.0842 | locus YFR010W, strain ubp6, active compounds read low 0.0648 | locus YGL167C, strain pmr1, active compounds read low 0.0766 | locus YGL173C, strain kem1, active compounds read low 0.082 | locus YGL227W, strain vid30, active compounds read low 0.0637 | locus YGL240W, strain doc1, active compounds read low 0.0747 | locus YGL253W, strain hxk2, active compounds read low 0.0509 | locus YHR013C, strain ard1, active compounds read low 0.14 | locus YHR027C, strain rpn1, active compounds read low 0.0701 | locus YHR142W, strain chs7, active compounds read low 0.0698 | locus YJL092W, strain hpr5, active compounds read low 0.0564 | locus YJL095W, strain BCK1 (second series), active compounds read low 0.0584 | locus YJL115W, strain asf1, active compounds read low 0.0702 | locus YJL129C, strain trk1, active compounds read low 0.0808 | locus YJL154C, strain vps35, active compounds read low 0.0578 | locus YJL164C, strain tpk1, active compounds read low 0.0591 | locus YJL166W, strain qcr8, active compounds read low 0.061 | locus YKL160W, strain elf1, active compounds read low 0.0625 | locus YKR026C, strain gcn3, active compounds read low 0.0625 | locus YKR091W, strain srl3, active compounds read low 0.072 | locus YLL001W, strain dnm1, active compounds read low 0.0583 | locus YLL026W, active compounds read low 0.0591 | locus YLL041C, strain sdh2, active compounds read low 0.058 | locus YLR027C, strain aat2, active compounds read low 0.0551 | locus YLR221C, strain rsa3, active compounds read low 0.0588 | locus YLR258W, strain gsy2, active compounds read low 0.0598 | locus YLR262C, strain YPT6 (second series), active compounds read low 0.0755 | locus YLR320W, strain mms22, active compounds read low 0.0754 | locus YLR342W, strain FKS1, active compounds read low 0.0648 | locus YLR357W, strain rsc2, active compounds read low 0.121 | locus YLR370C, strain arc18, active compounds read low 0.062 | locus YLR384C, strain iki3, active compounds read low 0.0585 | locus YML120C, strain ndi1, active compounds read low 0.0597 | locus YMR058W, strain fet3, active compounds read low 0.0574 | locus YMR125W, strain sto1, active compounds read low 0.075 | locus YMR129W, active compounds read low 0.0586 | locus YMR205C, strain PFK2, active compounds read low 0.0871 | locus YMR231W, strain pep5, active compounds read low 0.173 | locus YNL071W, strain lat1, active compounds read low 0.0608 | locus YNL209W, strain ssb2, active compounds read low 0.0625 | locus YNL248C, strain rpa49, active compounds read low 0.0698 | locus YNL322C, strain KRE1 (second series), active compounds read low 0.0641 | locus YNR049C, strain mso1, active compounds read low 0.0585 | locus YOR001W, strain rrp6, active compounds read low 0.0712 | locus YOR070C, strain gyp1, active compounds read low 0.0615 | locus YOR080W, strain dia2, active compounds read low 0.0657 | locus YOR083W, strain WHI5, active compounds read low 0.0753 | locus YOR106W, strain vam3, active compounds read low 0.0675 | locus YOR265W, strain rbl2, active compounds read low 0.0614 | locus YOR270C, strain vph1, active compounds read low 0.093 | locus YOR290C, strain snf2, active compounds read low 0.069 | locus YPL051W, strain arl3, active compounds read low 0.0646 | locus YPL078C, strain atp4, active compounds read low 0.0596 | locus YPL106C, strain sse1, active compounds read low 0.0983 | locus YPL240C, strain hsp82, active compounds read low 0.0574
